# ± gives the standard deviation.
# Tested on: MILI (PIWIL2) piRISC loaded with piRNA #1 (26 nt)
# Experiment: pre-steady-state target cleavage rate (min^-1); guide: piRNA #1 5'p-UGAGGUAGUAGGUUGUAUAGUAUCCA; MIWI and MILI are mouse PIWI proteins and EfPiwi is from a freshwater sponge; tags in brackets are library labels; higher = faster piRNA-guided slicing of the target
# Conditions: auxiliary factor: 500 nM mouse GTSF1
# Outline: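 The pre-steady-state cleavage rate was calculated from a burst-and-steady-state fit. Data came from Cleave-'n-Seq, in which […] transcribed, DNA-blocked target RNA library was mixed with 1 nM active affinity-purified piRISC carrying one synthetic guide, with or without 500 nM GTSF1 partner protein, in HEPES–potassium acetate buffer at 33 °C for 0–8 or 0–960 min. Uncleaved targets were sequenced and normalised to depth and to weakly complementary targets, three trials were pooled, and k3 was capped at 0.0001 min^-1.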
# 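Note: 1 nM active piRISC with 0.1 nM target library at 33 °C single turnover.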
row,Sequence,pre-steady-state target cleavage rate
1,GGAGACCUAUGUAUACAAGCUAGUACCUCA,0.0538 ± 0.0098
2,GGAGACCUAUCUAUACAACCUAGAUCCUCA,0.0047 ± 0.0021
3,GGAGACCUAUGAUAUGUACCUACUACCCCA,< 0.0001
4,GGAGUGGAUACUAUUCAACCUACUUCCUCA,0.00253 ± 0.002
5,GGAGACGAUACUAUACAACCAACUACCUGA,0.00533 ± 0.0024
6,GGAGACCUAUCUAUACAAGCUACUUCCUCA,0.164 ± 0.015
7,GGAGACCUUUCUAUACAACCUACAACCUCA,0.0806 ± 0.01
8,GGAGACCUUACUAUACAACCUACUACAUCA,0.106 ± 0.013
9,GGAGACCUAUGAAUACAACCUACUUACCUCA,0.00968 ± 0.0023
10,GGAGACCUAACUAUACUACCUACUACGUCA,0.0596 ± 0.018
11,GGAGACCUAUCUUUACAACCUACUACCUGA,0.0554 ± 0.012
12,GGAGACCUAACUAUACAACCGUACUACCUCA,0.00506 ± 0.005
13,GGAGACCUAUGAUAUGUUUCUACUACCUCA,< 0.0001
14,GGAGACCUUAGAUUACAACCUACUACCUCA,0.0208 ± 0.007
15,GGAGACCUAUGAUUUACAACCUACUACCUCA,0.00564 ± 0.003
16,GGAGACCUAUGAUUACAACCUACUUACCUCA,0.0057 ± 0.0019

# Reference: the supplement of paper PMC10338343
